Experimental data published in PubChem BioAssay (NCATS).
Inconclusive results are not listed. Where a call stands in place of a potency, no number is given. Active and inactive are the calls of the source. Unless noted, calls come from the whole dose curve; as a rule, active = well fitted curve in the direction sought with a large enough effect; inconclusive = small, poorly fitted or top-dose-only effect, or another doubt; inactive = no such curve, though single readings can be large; an effect the other way counts as inactive or inconclusive.

Legend:
[1] = tested on: Zika virus NS2B-NS3 protease; assay: Primary screen GU AMC qHTS for Zika virus inhibitors (AID 1347154); note: nearly all actives have a fitted effect of over 70% in size
In short: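 Fluorogenic AMC-substrate cleavage by noncovalent NS2B-NS3 protease complex (25 nM, pH 8.0 Tris buffer with Tween 20) followed for 15 minutes at room temperature (~20% conversion). Percent inhibition from ex340/em450 signal change, fitted by 4-parameter Hill equation.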

[2] = molecular target: Cytochrome P450 3A4 (Homo sapiens) (UniProt P08684); assay: qHTS Assay for Inhibitors and Substrates of Cytochrome P450 3A4 (AID 884); note: nearly all actives have a fitted effect of over 50% in size
In short: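 Luminescent readout of luciferin produced by CYP3A4 (20 nM) dealkylation of Luciferin-PPXE, 25 uM (its KM). NADPH-driven reaction ran 60 min at RT after 10 min compound preincubation; data scaled to 57 uM ketoconazole as 100% inhibition.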

[3] = Confirmation and Secondary Assay for Modulators of Hemoglobin Beta Chain Splicing at IVS2 654 locus (AID 910);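 note: HeLa cells stably carrying EGFP split by mutant beta-globin IVS2-654 intron; per-well total GFP intensity by laser scanning cytometry after 2-day treatment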
In short: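 Readout: per-well total peak green fluorescence (488 nm ex, 500–520 nm em) from objects 5–250 µm, reflecting correct splicing of an EGFP-654 reporter. Compounds were applied for 2 days at 37 °C to overnight-plated HeLa EGFP-654 cells; controls were DMSO and 500 nM IVS2-654 PNA.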

[4] = qHTS Assay for Lipid Storage Modulators (AID 1519; calls by dose curve); settings: Drosophila S3 cells, BODIPY lipid droplet/cell ratio, laser cytometry, cells loaded with oleic acid
In short: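 Cells seeded at 5,000 per well were treated with compounds over a concentration series and loaded with oleic acid (400 uM, as added). Lipid droplet fluorescence (488 nm excitation, 500-530 nm channel) was read by laser-scanning cytometry and normalized to 20 uM Triacsin C.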

[5] = molecular target: Ubiquitin carboxyl-terminal hydrolase 1 (Homo sapiens) (UniProt O94782); assay: Inhibitors of USP1/UAF1: Pilot qHTS (AID 504865);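 note: rhodamine fluorescence freed from ubiquitin-rhodamine substrate followed over time; top concentration of the series differs between compounds; nearly all actives have a fitted effect of over 35% in size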
In short: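 Deubiquitinase activity followed as kinetic rhodamine fluorescence release from 150 nM Ub-Rho. 1 nM USP1/UAF1 with compound, after 15 min room-temperature preincubation, in HEPES pH 7.8 buffer containing TCEP, EDTA, BSA and Tween-20.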

Furin (Homo sapiens) = Furin (Homo sapiens) (UniProt P09958); assay: Furin counterscreen qHTS for Zika virus inhibitors (AID 1347149); note: nearly all actives have a fitted effect of over 70% in size; note: potency is the fitted concentration of half-maximal effect;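 for activity change, negative = inhibition: purified recombinant full-length human furin enzyme at 5 nM; fluorescence gain from furin cutting a BOC-RVRR-AMC peptide substrate over 15 min; top concentration of the series differs between compounds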
In short: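 Counterscreen measures cleavage of 2 microM BOC-RVRR-AMC, below its ~15 microM Km, by 5 nM full-length human furin at pH 7.0 after a 15-min compound preincubation. Inhibition derives from the 15-min fluorescence increase at 37C.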

[6] = tested on: Zika virus NS2B-NS3 protease (unlinked); assay: Optimization of GU AMC qHTS for Zika virus inhibitors: Unlinked NS2B-NS3 protease assay (AID 1347151); note: nearly all actives have a fitted effect of over 80% in size
In short: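 Fluorescence gain (340/450 nm) over 15 min at room temperature, ~20% conversion, gave percent inhibition fitted to a 4-parameter Hill equation; enzyme was unlinked NS2B-NS3 (25 nM final), pH 8.0 Tris buffer.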

[7] = Vero cells viability qHTS for Zika virus inhibitors (AID 1347167)
In short: (§1)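 Luminescent ATP readout (CellTiter Glo) after 30 min at 37 degrees C gives viability; cells in DMEM + 4% FBS were treated 24 to 48 hours with compound, following overnight attachment.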

[8] = Tertiary RLuc qRT-PCR qHTS assay for Zika virus inhibitors (AID 1347169); note: potency is the fitted concentration of half-maximal effect; nearly all actives have a fitted effect of over 55% in size
In short: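 Orthogonal cell-based readout: luminescence measured 1-1.5 hrs after adding live-cell Renilla substrate to Vero cells that had been infected with ZIKV-RLuc (MOI 1-2) post-compound, incubated 48-72 hrs at 37 degrees C.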

[9] = tested on: Zika virus NS2B-NS3 protease (linked construct); assay: Confirmatory screen NINDS AMC qHTS for Zika virus inhibitors (AID 1347152); note: potency is the fitted concentration of half-maximal effect; nearly all actives have a fitted effect of over 70% in size
In short: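 IC50s from 4-parameter Hill fits of percent inhibition, based on AMC fluorescence gain (340/450 nm) over 15 min with 10 microM Bz-Nle-KRR-AMC. Enzyme: 1 nM linked NS2B-NS3 in Tris-HCl pH 8.0; 15-min compound preincubation.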

[10] = tested on: Zika virus NS2B-NS3 protease (unlinked complex); assay: Confirmatory screen GU AMC qHTS for Zika virus inhibitors (AID 1347153);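 note: enzyme at 25 nM with substrate at 10 µM below its Km of 18.3 µM; potency is the fitted concentration of half-maximal effect; nearly all actives have a fitted effect of over 70% in size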
In short: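 Compounds were preincubated 15 min at room temperature with 25 nM noncovalent NS2B-NS3 protease at pH 8.0; AMC substrate added at 10 microM and 15-min fluorescence gain (340/450 nm) converted to percent inhibition, fitted 4-parameter.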

[11] = Confirmatory screen NINDS Rhodamine qHTS for Zika virus inhibitors (AID 1347161); note: potency is the fitted concentration of half-maximal effect; nearly all actives have a fitted effect of over 60% in size
In short: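 qHTS dose-response: 25 nM linked protease, pH 8.0 Tris/Tween buffer, cpd titration, 15 min RT preinc, 1.5 microM Rhod110 peptide, 15 min reaction (~15% conversion), Ex480/Em540; 4-parameter Hill fit.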

[12] = tested on: Zika virus NS2B-NS3 protease (linked construct); assay: 384 well plate NINDS Rhodamine confirmatory qHTS for Zika virus inhibitors (AID 1347164);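 note: fluorescence from protease cleavage of Ac-LKRR-rhodamine 110 substrate; potency is the fitted concentration of half-maximal effect; nearly all actives have a fitted effect of over 65% in size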
In short: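 Fluorescence at 485/538 nm was measured 25 minutes after adding 10 microM Ac-LKRR-Rd substrate, in the dark at room temperature. The protease (5, 30 or 60 nM final) had been preincubated ~15 minutes with compound; aprotinin as control.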

[13] = HepG2 cells viability qHTS for Zika virus inhibitors (AID 1347168); note: potency is the fitted concentration of half-maximal effect
In short: as §1

[14] = Primary qHTS for small molecule stabilizers of the endoplasmic reticulum resident proteome: Secreted ER Calcium Modulated Protein (SERCaMP) assay (AID 1508630)
In short: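 The SH-SY5Y reporter protocol was run at 3 concentrations up to 38.3 uM (primary) or 11 concentrations (follow-up): 16 h compound, 100 nM thapsigargin for 4 h, then extracellular luciferase luminescence.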

Sequence of Furin (Homo sapiens) (P09958 whole entry, looked up): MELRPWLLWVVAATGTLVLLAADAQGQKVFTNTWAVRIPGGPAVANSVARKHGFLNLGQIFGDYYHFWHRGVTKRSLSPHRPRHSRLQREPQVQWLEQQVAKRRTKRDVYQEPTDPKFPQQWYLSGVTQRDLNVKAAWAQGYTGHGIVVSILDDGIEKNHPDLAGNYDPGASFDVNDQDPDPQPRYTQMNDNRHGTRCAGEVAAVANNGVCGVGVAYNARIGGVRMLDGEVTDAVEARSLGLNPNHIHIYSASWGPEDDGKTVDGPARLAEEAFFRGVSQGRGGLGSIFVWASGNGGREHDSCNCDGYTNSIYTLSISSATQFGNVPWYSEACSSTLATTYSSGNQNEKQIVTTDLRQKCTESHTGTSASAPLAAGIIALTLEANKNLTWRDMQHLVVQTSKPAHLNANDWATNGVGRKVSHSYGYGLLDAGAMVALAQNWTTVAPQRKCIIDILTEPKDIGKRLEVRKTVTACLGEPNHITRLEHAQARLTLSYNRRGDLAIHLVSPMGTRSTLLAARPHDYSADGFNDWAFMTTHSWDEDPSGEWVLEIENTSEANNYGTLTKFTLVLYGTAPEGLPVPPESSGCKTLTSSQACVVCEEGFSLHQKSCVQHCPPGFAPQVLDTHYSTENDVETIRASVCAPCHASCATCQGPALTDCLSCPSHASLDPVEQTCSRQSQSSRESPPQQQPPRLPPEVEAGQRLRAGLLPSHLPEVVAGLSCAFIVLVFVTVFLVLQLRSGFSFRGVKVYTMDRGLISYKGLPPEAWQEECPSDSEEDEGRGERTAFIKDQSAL
Sequence of Ubiquitin carboxyl-terminal hydrolase 1 (Homo sapiens) (O94782 whole entry, looked up): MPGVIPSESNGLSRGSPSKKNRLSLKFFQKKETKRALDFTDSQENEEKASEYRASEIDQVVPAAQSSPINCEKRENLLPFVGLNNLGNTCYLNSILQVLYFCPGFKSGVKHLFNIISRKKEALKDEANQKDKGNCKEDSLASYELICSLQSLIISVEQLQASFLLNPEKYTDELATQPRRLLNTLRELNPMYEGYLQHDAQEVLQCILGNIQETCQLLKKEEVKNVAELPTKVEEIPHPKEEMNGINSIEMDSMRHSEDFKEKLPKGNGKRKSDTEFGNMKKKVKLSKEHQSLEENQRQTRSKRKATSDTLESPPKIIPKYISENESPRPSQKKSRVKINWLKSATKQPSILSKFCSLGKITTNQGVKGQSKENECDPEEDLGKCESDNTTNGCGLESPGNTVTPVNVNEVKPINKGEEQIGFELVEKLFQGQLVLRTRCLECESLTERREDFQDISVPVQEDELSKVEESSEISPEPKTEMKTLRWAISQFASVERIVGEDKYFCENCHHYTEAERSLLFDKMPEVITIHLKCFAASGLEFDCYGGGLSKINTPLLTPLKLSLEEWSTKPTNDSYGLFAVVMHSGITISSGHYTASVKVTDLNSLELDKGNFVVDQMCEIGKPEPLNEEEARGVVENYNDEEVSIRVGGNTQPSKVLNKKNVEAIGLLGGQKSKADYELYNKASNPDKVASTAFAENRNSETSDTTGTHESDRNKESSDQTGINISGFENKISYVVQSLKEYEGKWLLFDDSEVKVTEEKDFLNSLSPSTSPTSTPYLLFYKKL
Sequence of Cytochrome P450 3A4 (Homo sapiens) (P08684 whole entry, looked up): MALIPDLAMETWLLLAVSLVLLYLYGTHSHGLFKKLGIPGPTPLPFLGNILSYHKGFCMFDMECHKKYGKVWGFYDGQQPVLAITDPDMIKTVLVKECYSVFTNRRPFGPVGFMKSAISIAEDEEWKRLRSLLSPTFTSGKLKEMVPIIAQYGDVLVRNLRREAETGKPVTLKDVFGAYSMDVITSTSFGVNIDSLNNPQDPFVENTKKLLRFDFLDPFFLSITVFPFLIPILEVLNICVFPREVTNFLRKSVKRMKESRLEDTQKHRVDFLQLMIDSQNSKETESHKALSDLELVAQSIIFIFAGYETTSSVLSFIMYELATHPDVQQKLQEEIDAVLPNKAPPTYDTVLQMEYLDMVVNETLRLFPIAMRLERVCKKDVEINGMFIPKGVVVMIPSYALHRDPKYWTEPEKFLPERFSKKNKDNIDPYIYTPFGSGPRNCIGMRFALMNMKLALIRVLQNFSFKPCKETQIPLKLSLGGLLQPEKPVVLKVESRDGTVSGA

With `C[C@H](NC(=O)[C@@H](N)Cc1ccc(O)cc1)C(=O)NCC(=O)N(C)[C@@H](Cc1ccccc1)C(=O)N[C@H](CO)CCS(C)=O` (stereo partly specified) the activity change, negative = inhibition [1] was 4.8% [at 6.83 µM] (inactive).
With `C=C(C)C1CCC(C)=CC1c1c(OC)cc(C)cc1OC` (stereo unspecified) the Potency [1] was “inactive”.
For `COC1C(O)C(C)O[C@@H](OC2CC[C@@]3(C)C4CC[C@]5(C)C(C6=CC(=O)OC6)CC[C@@]5(O)C4CC[C@@H]3C2)C1O` (stereo partly specified), the Potency [2] was “inactive”, the Potency [3] was “inactive” and the activity change, negative = inhibition ([4]; at 57.5 µM (top of the series)) was 8.72% (inactive). For the same compound, the max response ([4]; measured here: cell count channel max response) was 8.32%, the max response ([4]; measured here: lipid channel max response) was 14.8% and the Potency [5] was “inactive”. The Potency (Furin (Homo sapiens)) was “inactive”, the outcome [6] was “inactive” and the Potency [7] was “inactive”. For the same compound, the Potency [8] was 65.8 nM (active).
In the case of `CC1OC(O[C@H]2C[C@@H](O)[C@]3(CO)[C@H]4[C@H](O)C[C@]5(C)[C@@H](C6=CC(=O)OC6)CC[C@]5(O)[C@@H]4CC[C@]3(O)C2)C(O)C(O)C1O` (stereo partly specified), the Potency (Furin (Homo sapiens)) is reported as “inactive”, the outcome [6] is reported as “inactive” and the Potency [7] is reported as “inactive”. For the same compound, the Potency [8] was 147 nM (active).
For `C[C@H]1O[C@@H](O[C@H]2[C@@H](O)C[C@@H](O[C@H]3[C@@H](O)C[C@H](O[C@H]4CC[C@@]5(C)[C@H](CC[C@@H]6[C@@H]5CC[C@]5(C)[C@@H](C7=CC(=O)OC7)CC[C@]65O)C4)O[C@@H]3C)O[C@@H]2C)C[C@H](O)[C@@H]1O`, the Potency (Furin (Homo sapiens)) was “inactive”, the outcome [6] was “inactive” and the Potency [7] was “inactive”. For the same compound, the Potency [8] was 53.7 nM (active).
With `CNc1ccc2oc(C[C@@H]3OC4(CC[C@@H]3C)O[C@H]([C@@H](C)C(=O)c3ccc[nH]3)[C@H](C)C[C@H]4C)nc2c1C(=O)O` (stereo partly specified) the Potency (Furin (Homo sapiens)) was 21.5 µM (active), the Potency [9] was 19.2 µM (active) and the Potency [10] was 24.1 µM (active). The Potency [11] was 9.87 µM (active), the Potency [12] was 44.7 µM (active) and the Potency [13] was 26.2 µM (active). The Potency [14] was “inactive”.
For `CN(C)c1ccc(/C=C2\CCCN=C2c2cccnc2)cc1`, the Potency [1] was “inactive”.
In the case of `CCCCC/C=C\C/C=C\C/C=C\C/C=C\CCCCCC(=O)NCCO`, the activity change, negative = inhibition [1] is reported as 3.5% [at 6.83 µM] (inactive).
With `O=C1CC2OCC=C3CN4CCC56c7ccccc7N1C5C2C3CC46` (stereo unspecified) the Potency [1] was “inactive”.
With `CC(C(=O)OC1CC2CCC(C1)N2C)c1ccc(Br)cc1` (stereo unspecified) the Potency [1] was “inactive”.
